Compounds without any hit were thinned out: in the full panel of roughly 83,000, 20% have a hit.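 96-well plates, one dose, 48 hours. Percent growth reported; active if below 10.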 Unmarked numbers belong to inactive results. Calls of active or inactive are those of the source.

Experiment in all cases: NCI-60 one-dose screen, 48 h (100 = growth as untreated, 0 = no growth, -100 = all killed)
Common to all, as to conditions: 10 µM unless noted

Experiment [1] has as its system RPMI-8226 leukemia.
In experiment [2] the test system is OVCAR-8 ovarian.
In experiment [3] the test system is OVCAR-5 ovarian.
Experiment [4] relates to OVCAR-4 ovarian.
The test system of experiment [5] is SK-OV-3 ovarian.
The subject of experiment [6] is IGROV1 ovarian.
Experiment [7] deals with OVCAR-3 ovarian.
In experiment [8] the test system is HS 578T breast.
Experiment [9] relates to NCI/ADR-RES ovarian.

Consider `CCN(CC)c1ccc(/C=C\C(=O)c2ccc(NC(C)=O)cc2)cc1`, for which the growth in experiment [1] is 76.9%; in [2], 76%; in [3], 68.5%; in [4], 90.6%; in [5], 69.2%; in experiment [6], 75.5%. In addition, the growth in experiment [7] is 104%; in [8], 55.1%; in experiment [9], 37.9%.
Turning to `CCOC(=O)C1=C(C(=O)c2ccccc2)C(c2cccc([N+](=O)[O-])c2)C(C(=O)c2ccccc2)=C(C(=O)OCC)N1`, the growth is 96.8% in [2]; 87.7% in [3]; 92.2% in experiment [4]; 96.8% in experiment [5]; 97.5% in experiment [6]; 96.1% in experiment [7]. The growth in experiment [8] was 90.1%; in experiment [9], 90.9%.
Consider `O=C(Cc1nc2cc(Cl)c(Cl)cc2nc1CC(=O)c1cccnc1)c1cccnc1`, for which the growth is 45.1% in [1]; 77.6% in experiment [2]; 103% in experiment [3]; 83.9% in experiment [4]; 94.7% in experiment [5]; 73.6% in experiment [6]. Further, the growth in experiment [7] was 78.5%; in [8] it was 76%; in [9], 76.4%.
Regarding `CCCCCCCCCCCC[n+]1ccccc1` (tested in a mixture with another compound), the growth is -56.2% (active) in [1]; -30.2% (active) in experiment [2]; -22.6% (active) in experiment [3]; 4% (active) in experiment [4]; -18.4% (active) in [5]; -63.1% (active) in experiment [7]. The growth is -28.7% (active) in experiment [8] and 55.3% in experiment [9].
Turning to `CCC1C[N+]2=C(c3cc(OC)c(OC)cc3CC2)c2c1cc1n2CCc2cc(OC)c(OC)cc2-1` (stereo unspecified), the growth in experiment [1] is 11.6%; in [2], 32.4%; in experiment [4], 14.7%; in experiment [5], 94.9%; in [7], 10%; in [8] it was 42.4%. In addition, in [9], the growth was 101%.
For `Nc1nc2ncc(CNc3ccc(C(=O)NC(CCC(=O)NC(CCC(=O)NC(CCC(=O)NC(CCC(=O)NC(CCC(=O)O)C(=O)O)C(=O)O)C(=O)O)C(=O)O)C(=O)O)cc3)nc2c(=O)[nH]1` (stereo unspecified), the growth in experiment [2] is 101%; in [3], 110%; in experiment [4], 111%; in experiment [5] it was 101%; in [6], 103%; in [7], 118%. The growth was 90.1% in experiment [8] and 119% in experiment [9].
With `COc1cc(NC(=O)C2=C(C)NC(C)=C(C(=O)Nc3cc(OC)c(Cl)cc3OC)C2c2cccc([N+](=O)[O-])c2)c(OC)cc1Cl`, the growth in [1] was 25.6%; in [2] it was 38.3%; in experiment [4], 39.4%; in experiment [5] it was 52.1%; in experiment [6], 11.4%; in [7], 32.3%. Further, the growth in [8] is 8.61% (active); in experiment [9], 22%.
As to `O=C(/C=C/c1ccccc1)c1ccccc1O`, the growth in [1] was 26.6%; in experiment [2], 87.7%; in experiment [3] it was 91.1%; in [4], 87.6%; in experiment [5], 107%; in experiment [6], 76.5%. Besides, the growth in [7] is 89%; in experiment [8], 94.7%; in experiment [9] it was 93.8%.
Regarding `CCc1oc2ccccc2c1C(=O)c1cc(Br)c(O)c(Br)c1`, the growth in experiment [1] was 34.7%; in experiment [2], 79.2%; in experiment [3] it was 124%; in experiment [4] it was 67%; in experiment [5], 95.8%; in experiment [6], 72.2%. Further, the figures for the growth in experiment [7] and in experiment [9] were 58.2% and 44.1%, respectively.
In the case of `Cc1ccc2c(c1)sc(-c1ccc(N(C)C)cc1)[n+]2C`, the growth was 16.3% in [2]; 20.3% in [4]; -14.2% (active) in [5]; 8.14% (active) in experiment [6]; -14.8% (active) in experiment [7]; 20.3% in experiment [8]. Moreover, the growth in [9] is 81.3%.
Consider `O=C(c1ccc(O)c(Br)c1)c1ccc(O)c(Br)c1`, for which the growth in [1] is 99.5%; in experiment [2], 106%; in experiment [3] it was 110%; in [4], 103%; in experiment [5], 116%; in experiment [6], 114%. Besides, the growth is 114% in experiment [7], 113% in [8] and 105% in [9].
For the molecule `CCc1cccc(CC)c1N1C(=O)C=CC1=O`, the growth in [2] was 112%; in experiment [3] it was 116%; in experiment [4], 111%; in experiment [5], 121%; in experiment [7] it was 97%; in [8] it was 108%. For the same molecule, the growth in experiment [9] was 118%.
Take `N#C/C(=N\Nc1ccc(Cl)cc1)C(=O)C1CC1`: the growth in [1] was 44.4%; in [2], 63.3%; in experiment [3], 91.9%; in experiment [4], 31.2%; in experiment [5] it was 65.6%; in experiment [6] it was 54.2%. Moreover, the growth in experiment [7] is 39.8%; in experiment [8], 23.7%; in experiment [9] it was 79.8%.
In the case of `COc1cccc2c1C(=O)c1c(O)c3c(c(O)c1C2=O)C[C@@](O)(C(=O)CO)C[C@@H]3OC1CC(OC(C)=O)C(OC(C)=O)C(C)O1` (stereo partly specified), the growth was -43.5% (active) in experiment [1]; 0.76% (active) in experiment [2]; 1.32% (active) in [3]; -4.7% (active) in experiment [4]; -10.4% (active) in [5]; -41.2% (active) in experiment [7]. Besides, the growth in experiment [8] was -10.9% (active); in [9], 2.46% (active).
For `CCCCCCCCCCCC[N+]1(CCCCCCCCCCCC)CCCC(C)C1` (stereo unspecified), the growth in [1] was -63.1% (active); in [2], -92.1% (active); in [3], -98.3% (active); in experiment [4], -86.3% (active); in experiment [5], -96.2% (active); in [7], -88.7% (active). For the same molecule, the growth is -40.8% (active) in experiment [8] and 19.6% in [9].
In the case of `CCN1/C(=C/C(C)=C/c2sc3ccc4ccccc4c3[n+]2CC)Sc2ccc3ccccc3c21`, the growth was -58.1% (active) in [1]; -68.7% (active) in [2]; -91.7% (active) in experiment [3]; -76.9% (active) in experiment [4]; -99% (active) in experiment [5]; -88.4% (active) in experiment [6]. For the same molecule, the growth is -94.5% (active) in [7], -66.8% (active) in experiment [8] and -19.3% (active) in experiment [9].
Regarding `CN(C)CC(C)(CN(C)C)C(=O)/C=C/c1c(Cl)cccc1Cl`, the growth in [1] is -4.62% (active); in experiment [2] it was -26.2% (active); in experiment [3] it was 53.1%; in experiment [4] it was 62.2%; in experiment [5], 91.9%; in experiment [6] it was 73.6%. The growth in experiment [7] is -31.3% (active); in experiment [8], 71.9%; in experiment [9] it was -29.7% (active).
Consider `Cc1nn(CCO)c(C)c1N=[N+]([O-])c1c(C)nn(CCO)c1C`, for which the growth in experiment [2] is 79%; in experiment [3], 83.6%; in experiment [4], 13.7%; in experiment [5], 115%; in [7] it was -88.1% (active); in experiment [8], 103%. In addition, in experiment [9], the growth was 96.1%.
Turning to `NC(=S)N/N=C\c1nccc2c(N)cccc12`, the growth in experiment [1] was 15.5%; in [2], 15.8%; in [3], 48%; in [4] it was 40.7%; in experiment [5], 16.6%; in experiment [6], 10.9%. Moreover, the figures for the growth in experiment [7], in [8] and in experiment [9] were 42.6%, 57.6% and 10.8%, respectively.
As for `COc1ccc2nc3cc([N+](=O)[O-])ccc3c(NNc3ccccc3)c2c1`, the growth in experiment [1] is 62.1%; in experiment [2], 81.7%; in [4] it was 72.8%; in [5], 71.9%; in experiment [6] it was 88.2%; in [7], 72.6%. Further, in [9], the growth was 84.6%.
With `CN(C)c1ccc(/C=C/c2nccc3ccccc23)cc1`, the growth is 87.9% in [2]; 89.4% in experiment [3]; 103% in experiment [4]; 99.2% in experiment [5]; 78.5% in experiment [6]; 81.6% in [7]. The values for the growth in experiment [8] and in experiment [9] were 94.1% and 78.4%, respectively.
As to `Nc1cccc2cccc([N+](=O)[O-])c12`, the growth in [1] was 98.5%; in experiment [2], 108%; in experiment [3], 113%; in experiment [4], 94.8%; in [5], 103%; in experiment [6], 118%. Moreover, the results for the growth in experiment [7], in [8] and in experiment [9] were 124%, 103% and 103%, respectively.
Take `Cc1cc(C(=O)c2ccc(Cl)cc2)ccc1O`: the growth in experiment [1] is 73.3%; in [2] it was 85.9%; in [3], 99%; in experiment [4], 79.2%; in experiment [5] it was 110%; in experiment [6], 117%. The growth in experiment [7] was 98.8%; in experiment [8], 116%; in experiment [9], 92.2%.
As for `CN1CSC(=S)N(Cc2ccccc2)C1`, the growth is 31.4% in [1]; 97.8% in experiment [2]; 103% in experiment [3]; 112% in experiment [4]; 114% in experiment [5]; 92.9% in [6]. In addition, the growth in experiment [7] is 65%; in [8], 108%; in [9] it was 102%.
In the case of `CCOC(=O)c1[nH]c(C#N)c(C(=O)OCC)c1C`, the growth in [2] was 94.8%; in experiment [3], 102%; in experiment [4], 97.7%; in experiment [5] it was 117%; in experiment [6] it was 101%; in experiment [7], 114%. Moreover, the growth in experiment [8] is 124%; in experiment [9] it was 106%.

These data come from PubChem BioAssay (NCI).
